In the library only some 4% were active in any assay of this set; here they are far more common.
Mdm2 MdmX PPI – inhibitors of human Mdm2-MdmX association, primary screen, cell-based, luminescence, split luciferase, SaOS-2, uHTS; Protein Mdm4 (Homo sapiens) + E3 ubiquitin-protein ligase Mdm2 (Homo sapiens), …; SaOS-2 split-luciferase Mdm2/MdmX complementation; inhibition, % at 8 µM; 330,000 compounds, 3% hits; AID 485346, 2010;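 active = inhibition of at least 50% at 8 µM in the primary screen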
Beta cell apopt – inhibitors of cytokine-induced beta cell apoptosis, primary screen, luminescence. INS-1E cytokine-induced death, ATP luminescence, 48 h; percent of positive-control rescue, neutral wells zero. protection from apoptosis, % (test concentration not listed). 300,000 compounds, 0.8% hits. AID 435005, 2010;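 active = Every replicate reaches about 75%, or at least half do and their mean reaches it too, limit read from the data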;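 note: 0% = cytokine-treated negative control wells and 100% = positive control rescue; higher means more ATP so stronger rescue from cytokine killing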
Shn3 3UTR inh – reduction of Shn3 3'UTR firefly luciferase signal, primary screen, Schnurri-3 inhibitor project, cell-based, Clone20 osteoblasts, set 2; Clone20 osteoblast Shn3 3'UTR firefly luciferase, 24 h; inhibition, % at 12.5 µM; 360,000 compounds, 0.52% hits;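 active = mean inhibition of at least 75% with every replicate also reaching 75%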;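 note: 0% = median of neutral control wells and 100% = pilot-screen positive control compound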
Gli-Sufu antag – Gli-Sufu pathway antagonists, primary screen, luciferase luminescence, Sufu-KO-LIGHT cells, uHTS; Sufu-KO-LIGHT fibroblasts, Gli luciferase reporter luminescence; inhibition, % at 5 µM; 340,000 compounds, 0.74% hits; AID 588413, 2011;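 active = inhibition above about 55%, limit read from the data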;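 note: 0% = DMSO-treated cells and 100% = wells with medium but no cells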
PAX8 inh HTS – inhibitors of PAX8-driven TPO luciferase reporter, primary screen, RMG-I cells, single concentration. SteadyGlo, 24 h. inhibition, % at 12.6 µM. 360,000 compounds, 1.2% hits. AID 652154, 2013;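 active = mean replicate inhibition at least 60% with every replicate also reaching 60%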;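 note: luciferase light reporting Pax8 driven TPO promoter activity; plate controls were median of neutral control wells for no effect and mitoxantrone controls for full effect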
CSC inhib – cancer stem cell viability inhibitors, primary screen, luminescence. cancer stem cell-like cells viability. inhibition, % at 7.5 µM. 300,000 compounds, 1.1% hits. AID 2717, 2010; in the data active = inhibition above about 75%; tested in HMLE shEcad cells
Gli-Sufu confirm – Gli-SUFU pathway antagonists, confirmation, single concentration, luciferase luminescence, Sufu-KO-LIGHT cells | AID 602428, 2012 | shares compounds with Gli-Sufu antag | 2,500 compounds, 40% hits | inhibition, % at 5 µM | Gli luciferase reporter;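 active = mean inhibition at 5 µM reaching about 45%, limit read from the data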;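 note: plate controls were DMSO-treated cells for no effect and wells lacking cells for full effect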
SufuKO cytotox – cytotoxicity in Sufu-KO-LIGHT cells, confirmation, cytotoxicity control for Gli-SUFU antagonist project, cell-based, ATP luminescence, single concentration; shares compounds with Gli-Sufu antag; cytotoxicity, % at 5 µM; 2,500 compounds, 32% hits;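 active = mean cytotoxicity at 5 µM above about 25%, limit read from the data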;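 note: cells exposed to compound overnight for roughly 16 to 18 hours; plate controls were DMSO wells with cells for no effect and medium without cells for full effect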
Wnt3a cs – Wnt3a reporter signal inhibition, confirmation, counter-screen for Gli-SUFU antagonist project, Wnt-LIGHT cells, luminescence, single concentration; shares compounds with Gli-Sufu antag; Wnt3a-driven luciferase reporter; inhibition, % at 6.25 µM; 2,500 compounds, 20% hits; AID 651995, 2013;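 active = mean inhibition above about 25%, limit read from the data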
* = called active by the depositor.

CCC(=O)Nc1ccc2c(c1)C(=O)N(C)C[C@H](OC)[C@H](C)CN(C(=O)COC)[C@H](C)CO2 was read as PAX8 inh HTS -11.
Cc1cc(C)cc(OCC(=O)NCC2CCCO2)c1 (stereo not drawn) was read as Mdm2 MdmX PPI 9, Beta cell apopt -1, Shn3 3UTR inh 51, Gli-Sufu antag 71*, CSC inhib -8, Gli-Sufu confirm 39, SufuKO cytotox 16 and Wnt3a cs 38*.
For c1ccc2c(c1)NC(c1ccncc1)n1c-2nc2ccccc21 (stereo not drawn) the results were Mdm2 MdmX PPI -4, Beta cell apopt 15, Shn3 3UTR inh -1, Gli-Sufu antag 4, PAX8 inh HTS -73 and CSC inhib 1.
Screening CCCCOc1ncnc2c1[nH]c1ccc(F)cc12 returned Mdm2 MdmX PPI 9, Beta cell apopt 110*, Shn3 3UTR inh 52, Gli-Sufu antag 58*, CSC inhib inconclusive, Gli-Sufu confirm 56*, SufuKO cytotox 29* and Wnt3a cs 12.
O=c1cc(-c2ccc(O)c(O)c2)oc2c1ccc1ccccc12 was read as Mdm2 MdmX PPI 24, Beta cell apopt -6, Shn3 3UTR inh 2, Gli-Sufu antag -5, PAX8 inh HTS -25 and CSC inhib 41.
For CCOc1ccc2c(c1)s/c(=N\S(=O)(=O)c1ccc(OC)cc1)n2C(F)F the results were Mdm2 MdmX PPI 10, Beta cell apopt 4, Shn3 3UTR inh 27, Gli-Sufu antag 55, CSC inhib 5, Gli-Sufu confirm 11, SufuKO cytotox -1 and Wnt3a cs -5.
For CCOc1cc(C(C(=O)NCC2CCCO2)N(C(=O)Cn2nnc3ccccc32)c2ccc(OC)c(OC)c2)ccc1O (stereo not drawn) the results were Mdm2 MdmX PPI -18, Beta cell apopt -5, Shn3 3UTR inh 10, Gli-Sufu antag 57*, PAX8 inh HTS -10, Gli-Sufu confirm 9, SufuKO cytotox 15 and Wnt3a cs -27.
Screening COc1cc(Br)cc(/C=N/N(CCO)C2=NS(=O)(=O)c3ccccc32)c1OC returned Mdm2 MdmX PPI 21, Beta cell apopt 17, Shn3 3UTR inh 78, Gli-Sufu antag 64*, PAX8 inh HTS 40, CSC inhib -12, Gli-Sufu confirm 42, SufuKO cytotox 7 and Wnt3a cs -12.
Screening Cc1c(C)c2ccc(OCC(=O)Nc3cccnc3)c(C)c2oc1=O returned Mdm2 MdmX PPI -5, Beta cell apopt -5, Shn3 3UTR inh -24, Gli-Sufu antag 0, PAX8 inh HTS -29 and CSC inhib -5.
`Cc1ccc2c(c1)C(=O)CC(O)(C(F)F)O2` (stereo not drawn) gave Mdm2 MdmX PPI 19, Beta cell apopt -3, Shn3 3UTR inh 10, Gli-Sufu antag 55*, PAX8 inh HTS -5, CSC inhib -9, Gli-Sufu confirm 11, SufuKO cytotox -1 and Wnt3a cs 9.
For COc1ccc(COc2ccccc2C(=O)NCc2ccccc2)cc1F the results were Mdm2 MdmX PPI 9, Shn3 3UTR inh 84, Gli-Sufu antag 53, PAX8 inh HTS 11, CSC inhib 11, Gli-Sufu confirm 20, SufuKO cytotox 15 and Wnt3a cs 12.
For CCN(C(=O)CN1C(=O)COc2ccc(S(=O)(=O)N3CCOCC3)cc21)c1ccc(OC)cc1 the results were Mdm2 MdmX PPI -2, Beta cell apopt -1, Shn3 3UTR inh 26, Gli-Sufu antag 52, PAX8 inh HTS -5, CSC inhib -10, Gli-Sufu confirm 11, SufuKO cytotox 13 and Wnt3a cs -24.
`Cc1nn(Cc2ccccc2)c(C)c1NC(=O)CCCn1nc([N+](=O)[O-])c(Cl)c1C` gave Mdm2 MdmX PPI 8, Beta cell apopt 3, Shn3 3UTR inh 17, Gli-Sufu antag 54, PAX8 inh HTS -11, CSC inhib -16, Gli-Sufu confirm 16, SufuKO cytotox 13 and Wnt3a cs -31.
`C[C@@H]1CN([C@H](C)CO)C(=O)c2cc(NC(=O)c3ccncc3)ccc2O[C@H]1CN(C)Cc1ccc2c(c1)OCO2` gave PAX8 inh HTS -2.
